Only some compounds are listed: those with a hit (about 0.93% of all), similar ones and a draw of the others.
CDC25B CDK2 inh – primary biochemical HTRF screen for blockers of M-phase inducer phosphatase 2 binding to CDK2/cyclin A | P30305+P24941 | AID 1259370, 2018 | 0.72% of 94,000 active | HTRF CDC25B-CDK2/CyclinA binding, anti-His/anti-Flag; active compounds read high | z-score (no concentration beside the values); in the data active = z-score above about 3.2
TAR Tat displ – TAR RNA-Tat peptide displacers, HIV-1, primary screen, biochemical, FRET, FAM/TAMRA-labeled Tat. 0.6% of 100,000 active. AID 1259389, 2018. HIV-1 TAR RNA, Tat peptide displacement FRET; active compounds read high. z-score (no concentration beside the values); active = z-score of 3 or more in at least 2 runs
Numbers without * were called inactive.

`CCCC(=O)NCC(c1ccco1)S(=O)(=O)c1cccs1` (stereo not drawn) gave TAR Tat displ 1.3.
Screening O=c1c(-c2ccccc2)c(C(F)(F)F)oc2c(CN3CCCC3)c(O)ccc12 returned CDC25B CDK2 inh 15* and TAR Tat displ 0.65.
`CCCSc1nc2c(c(=O)[nH]1)C(c1ccc(O)c(O)c1)CC(=O)N2` (stereo not drawn) gave CDC25B CDK2 inh 7.8* and TAR Tat displ 8.5*.
Screening Cc1nn(C)c(C)c1CNS(=O)(=O)c1ccc(C(C)C)cc1 returned TAR Tat displ 0.31.
`CCOC(=O)c1nc2ccccc2nc1C` gave TAR Tat displ 1.5.
Screening CC(=O)Nc1ccc2nc3c(=O)[nH]c(=O)[nH]c3nc2c1 returned CDC25B CDK2 inh 8* and TAR Tat displ 1.8.
For CCC1CN(S(=O)(=O)c2cc(-c3cnc(C)o3)ccc2OC)c2cc(Cl)ccc2O1 (stereo not drawn) the results were TAR Tat displ 1.4.
`Cc1oc(-c2ccc(F)cc2)cc1-c1nn2c(-c3ccoc3C)nnc2s1` gave CDC25B CDK2 inh 1.8 and TAR Tat displ 18*.
COc1ccc(S(=O)(=O)c2c(C(=O)c3ccc(C)cc3)cnc3cc4c(cc23)OCCO4)cc1 was read as CDC25B CDK2 inh 6.7* and TAR Tat displ 0.27.
Screening Cc1cc(CNC(=O)NCc2ccco2)c(C)n1-c1cccc(Cl)c1 returned TAR Tat displ -1.7.
Cc1c(Cl)cccc1Nc1nc2ccccc2c2nncn12 was read as TAR Tat displ 2.1.
CCCCN(C)C(=O)CSc1nnc(-c2ccc3[nH]c(C)c(C)c3c2)o1 was read as CDC25B CDK2 inh -2 and TAR Tat displ 1.3.
CN(C)c1ccc(O)c2c1C[C@H]1C[C@H]3[C@H](N(C)C)C(=O)C(C(N)=O)=C(O)[C@@]3(O)C(=O)C1=C2O was read as TAR Tat displ 20*.
Screening Nc1ccc2nc(SCC(=O)c3ccc(Br)cc3)sc2c1 returned CDC25B CDK2 inh -4.4 and TAR Tat displ -1.4.
Screening FC(F)(F)C(=C(SSCc1ccccc1)C(F)(F)C(F)(F)F)C(F)(F)F returned CDC25B CDK2 inh 4.3*.
For CN1C(C(=O)NCc2ccc3c(c2)OCO3)=CC(c2ccc(F)cc2)=NS1(=O)=O the results were CDC25B CDK2 inh -2 and TAR Tat displ 1.7.
`COc1ccc(N2CSC3=C(C#N)C(c4cc(Br)ccc4OC)CC(=O)N3C2)cc1` (stereo not drawn) gave CDC25B CDK2 inh 5.4* and TAR Tat displ -0.71.
Screening COc1ccc(CCn2c(C)c3c(C)nn4cc(C)cc4c3c2C)cc1OC returned CDC25B CDK2 inh 3.5 and TAR Tat displ 15*.
For CCc1cc2c3c([nH]c2cc1S(=O)(=O)N(C)CCCc1ccco1)CCCC3=O the results were TAR Tat displ 1.
COc1cc(OC)c(C2Nc3cccc4cccc(c34)N2)c(OC)c1 was read as CDC25B CDK2 inh -3 and TAR Tat displ 2.6.
CC1=C(c2ccc(C)c(C)c2)S(=O)(=O)NC1=NCCc1ccc(S(N)(=O)=O)cc1 was read as CDC25B CDK2 inh 0.4 and TAR Tat displ -1.1.
Screening NC(=O)Cn1c(=O)n(Cc2cccs2)c(=O)c2cccnc21 returned CDC25B CDK2 inh -0.32 and TAR Tat displ 0.71.
COc1ccc2cc(C(=O)Nc3ccc(F)cc3)sc(=O)c2c1OC was read as CDC25B CDK2 inh 0.7 and TAR Tat displ 3.9.
For O=C(O)CCSc1ncnc2c1sc1cccc(F)c12 the results were CDC25B CDK2 inh -0.58 and TAR Tat displ 5.4*.
Screening COc1ccc2ccccc2c1C1CC(=O)N2CN(Cc3ccco3)CSC2=C1C#N (stereo not drawn) returned CDC25B CDK2 inh 5.8* and TAR Tat displ 0.91.
Screening O=C1c2ccccc2-c2onc3c(N4CCCCC4)cc(NCCN4CCCC4)c1c23 returned CDC25B CDK2 inh -0.44 and TAR Tat displ 0.1.
Screening COc1ccc(C2=NN3C(C2)c2ccccc2OC3c2ccncc2)cc1OC (stereo not drawn) returned CDC25B CDK2 inh -0.92 and TAR Tat displ -0.61.
`CCN1CCCC1CNc1ncnc2onc(-c3ccc(C)cc3)c12` (stereo not drawn) gave TAR Tat displ 1.1.
O=c1cc(CSc2nnc(-c3ccc(Cl)cc3)o2)nc2sc(C3CC3)nn12 was read as CDC25B CDK2 inh -2.2 and TAR Tat displ 14*.
CCCCN(CC)C(=O)Cn1ncc2c1-c1ccccc1OC2 was read as CDC25B CDK2 inh -0.68 and TAR Tat displ -0.51.
`COc1ccc(OC)c(NC(=O)CCCc2nnc3n(C)c(=O)c4sccc4n23)c1` gave TAR Tat displ 0.46.
